The source of these data is PubChem BioAssay.

Experiment [1] can be described thus: Her2 expression decrease, cell viability multiplex – SKBR3 breast tumor cells, AlphaScreen, ATP viability, primary screen (AID 461;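 active means Her2 level under about 52% in both replicate screens, with viability over 70% of control, limit read from the data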;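 on Her2 level: lower value means less Her2 protein in the cells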;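 on viability: percent of carrier control wells set as 100% viability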). The note with it: SKBR3 Her2 protein level, 18-24 h, measured here: SKBR3 viability, ATP luminescence, at 10 µM. For orientation: In Alpha technology, singlet oxygen from a donor bead excites a nearby acceptor bead.
The target of experiment [2] is Receptor tyrosine-protein kinase erbB-2 (Homo sapiens) (UniProt P04626). The experiment is described as above. The note with it: 18-24 h, at 10 µM, stronger effect = lower value.
Sequence of Receptor tyrosine-protein kinase erbB-2 (Homo sapiens) (P04626 whole entry, looked up): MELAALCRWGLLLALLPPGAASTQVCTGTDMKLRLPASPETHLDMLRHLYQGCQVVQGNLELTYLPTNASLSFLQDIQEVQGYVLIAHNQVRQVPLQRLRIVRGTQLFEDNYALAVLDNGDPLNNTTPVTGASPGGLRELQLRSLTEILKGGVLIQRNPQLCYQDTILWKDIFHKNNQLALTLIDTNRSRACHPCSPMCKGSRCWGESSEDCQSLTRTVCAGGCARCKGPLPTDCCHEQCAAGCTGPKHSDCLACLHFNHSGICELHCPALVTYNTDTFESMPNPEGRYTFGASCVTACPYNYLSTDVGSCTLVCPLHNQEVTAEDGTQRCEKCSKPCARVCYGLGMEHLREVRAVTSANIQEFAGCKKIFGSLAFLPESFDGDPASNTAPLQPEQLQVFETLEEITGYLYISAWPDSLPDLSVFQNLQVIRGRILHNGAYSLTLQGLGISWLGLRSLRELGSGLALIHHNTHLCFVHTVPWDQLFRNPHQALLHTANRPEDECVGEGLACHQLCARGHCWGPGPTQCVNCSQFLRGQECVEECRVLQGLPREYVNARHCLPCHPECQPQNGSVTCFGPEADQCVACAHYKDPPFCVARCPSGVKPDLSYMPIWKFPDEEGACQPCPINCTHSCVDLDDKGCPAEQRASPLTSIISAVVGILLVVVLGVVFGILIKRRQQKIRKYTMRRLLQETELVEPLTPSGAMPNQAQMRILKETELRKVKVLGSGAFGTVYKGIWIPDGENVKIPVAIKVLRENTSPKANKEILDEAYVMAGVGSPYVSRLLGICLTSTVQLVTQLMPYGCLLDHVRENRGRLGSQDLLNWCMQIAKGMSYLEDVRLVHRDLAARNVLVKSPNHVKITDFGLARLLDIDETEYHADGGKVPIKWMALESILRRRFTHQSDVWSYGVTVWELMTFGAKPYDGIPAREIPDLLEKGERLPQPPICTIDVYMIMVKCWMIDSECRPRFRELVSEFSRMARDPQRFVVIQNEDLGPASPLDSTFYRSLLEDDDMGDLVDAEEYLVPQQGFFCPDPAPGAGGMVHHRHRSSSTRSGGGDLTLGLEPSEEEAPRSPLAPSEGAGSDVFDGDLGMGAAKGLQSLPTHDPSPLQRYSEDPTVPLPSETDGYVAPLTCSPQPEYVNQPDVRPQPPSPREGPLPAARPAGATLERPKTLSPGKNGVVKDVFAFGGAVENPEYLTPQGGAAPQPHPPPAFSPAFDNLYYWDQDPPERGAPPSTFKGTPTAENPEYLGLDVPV
Experiment [3] can be described thus: reduced viability of SK-BR-3 breast cancer cells – cell-based, 24 h, human, pilot screen (AID 572;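 active means viability at or below 10% of carrier control in both of two separate runs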;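 further: compound exposure lasted between 18 and 24 h rather than exactly 24 h; 100% = carrier-treated control wells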). Conditions: SK-BR-3 viability, CellTiter-Glo luminescence, at 10 µM, stronger effect = lower value. (ATP-based viability assays read luminescence as a measure of living cells.)
Experiment [4] is described as follows: HUVEC growth inhibition – cell-based, human, primary screen (AID 575;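 active means viability at or below 30% in both replicate assays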;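 further: 100% = median of untreated cell wells with 0.1% DMSO on each plate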). Conditions: HUVEC proliferation, CellTiter-Glo luminescence, 72 h; at 10 µM; stronger effect = lower value.
Experiment [5] can be described thus: H69AR cell proliferation blockers – human, duplicate replicates, primary screen (AID 580).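 Further: 100% = mean luminescence of untreated wells and 0% = no signal.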 The note with it: H69AR lung tumor cells viability, ATP luminescence, 72 h; at 10 µM; stronger effect = lower value.
Experiment [6] is described as follows: MRP1 drug-resistance reversers in H69AR cells – cell-based, doxorubicin co-treatment, pilot screen (AID 601;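 active means viability loss from added drug above about 55%, and viability with drug at most 40%, in both replicates, limit read from the data, passing the limit was not always enough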). The note with it: CellTiter-Glo, 72 h, at 10 µM; for differential viability (reversal): stronger effect = higher value.
Experiment [7] in a line: yeast transport mutant growth inhibition pilot in 384-well plates, post-Golgi transport modulator project (AID 636; in the data active means inhibition above about 31%). Conditions: absorbance 615 nm, about 18 h, stronger effect = higher value.
Experiment [8] in a line: growth suppression of yeast trafficking mutant, preliminary HTS, modulators of trafficking downstream of Golgi apparatus project, 1536-format plate, OD 615 nm (AID 637; in the data active means inhibition above about 30%). Conditions: yeast transport mutant growth, absorbance 615 nm, 18 h; stronger effect = higher value.
The nature of experiment [9]: S. cerevisiae growth inhibition in permissive medium (OD615), pilot counter-assay for S. cerevisiae lifespan shortening project, permissive growth control (AID 705;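 active means growth inhibition above 25% in both replicates, a cutoff set 3 SD above the mean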). The note with it: OD615, 24 h, at 10 µM, stronger effect = higher value.
The nature of experiment [10]: S. cerevisiae growth inhibition in restrictive medium, OD615, pilot screen, restrictive growth control, yeast lifespan reduction project (AID 706;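 active means growth inhibition above a set limit, 3 SD over mean compound inhibition, in both replicates, cut at about 43% in these data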;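 further: modified DeaD lifespan yeast strain shifted to restrictive glucose medium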). Conditions: OD615, 48 h, at 10 µM, stronger effect = higher value.
The nature of experiment [11]: doxorubicin toxicity protection in MRP-1 cells – H69AR cells, CellTiter-Glo, duplicate, MRP-1 activator project, pilot screen (AID 807;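 active means viability increase at or above a cutoff of the median across tested compounds plus 3 SD, cut at about 8.5% in these data, passing the limit was not always enough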;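 further: compound pretreatment 18-22 h then 72 h combined with doxorubicin; 0% = doxorubicin alone and 100% = vehicle without doxorubicin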). The note with it: H69AR viability with doxorubicin, CellTiter-Glo luminescence; at 10 µM; stronger effect = higher value.
A short description of experiment [12]: viability of HCT116 without oncogenic beta-catenin – human colon tumor cells, pilot screen (AID 823;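 active means cell viability at or below a set limit in both duplicate runs, the limit being the all-compound median minus 4 SD, cut at about 23% in these data, passing the limit was not always enough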;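 further: 0% = wells killed by 20 µM Hyamine and 100% = untreated DMSO cell wells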). Conditions: HCT116 beta-catenin knockout viability, CellTiter-Glo, 60 h; at 10 µM; stronger effect = lower value.
Experiment [13] is described as follows: viability of PTEN-null HCT116 cells – cell-based, HCT116 clonal line, CellTiter-Glo, pilot screen (AID 824;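 active means viability at or below 27.92% in each of two runs, the all-compound median minus 4 SD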;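 further: 0% = 20 µM Hyamine control and 100% = vehicle cell control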). The note with it: HCT116 PTEN-deleted viability, 60 h, at 10 µM, stronger effect = lower value.
Experiment [14] can be described thus: RAM pathway blockade in budding yeast – dse1pr::URA3 reporter, 5-FOA selection, pilot screen (AID 869;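 active means inhibition over a set limit, the all-compound mean plus 3 SD, in both replicate runs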;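 further: 0% = DMSO wells with no growth and 100% = 10 µM 1-NA-PP1 with full growth; RAM network block rescues cells from 5-FOA so hits raise OD615 growth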). The note with it: S. cerevisiae dse1pr::URA3 5-FOA growth, OD615, 2 d; at 10 µM; stronger effect = higher value; strain carries analog-sensitive mutant Cbk1 kinase.
Experiment [15] in a line: RAM signaling pathway blockade in yeast – S. cerevisiae, Pdr1DBD-CYC8 efflux-inhibited sensitized strain, primary screen (AID 1298;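 active means RAM network inhibition above 8.4% in each of two replicates, 3 SD over the compound average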;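 further: 0% = DMSO untreated cells without growth and 100% = 10 µM 1-NA-PP1 full growth; higher means more yeast growth rescued from 5-FOA killing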). Conditions: S. cerevisiae cbk1-as DSE1-URA3 strain, 5-FOA growth OD615, 2 d; at 50 µM; stronger effect = higher value.
Setting [16] is: H69AR cells + 2 uM doxorubicin, measured here: viability with 2 uM doxorubicin, stronger effect = lower value.
Where [17] appears, read: H69AR cells, compound alone cytotoxicity.

The structures appear in SMILES notation. Records with an inconclusive call do not appear. Activity calls are given as the source filed them.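 How the source made its calls, unless noted: active means viability at or under a set limit in both replicates, limit being median viability minus 3 SD (cut at about 48% in these data, passing the limit was not always enough); inconclusive means at or under the limit in just one replicate; inactive means at or above the limit in both replicates.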

One may read the viability as a read-out of living cells in per cent, often relative to untreated cells. One may read the inhibition as the change of the read-out against control, counted positive when it falls. Regarding `COc1ccc(CCNc2oc(COc3ccccc3Cl)nc2C#N)cc1OC`, the viability was 90% in [1]; 90% (inactive) in experiment [3]; 56.8% (inactive) in [4]; 92.2% (inactive) in experiment [5]; 96.3% in [6] (setting [16]); 92.2% in experiment [6] (setting [17]). Moreover, the results for the viability in experiment [12] and in experiment [13] were 88.5% (inactive) and 73.2% (inactive), respectively. In addition, the Her2 level in experiment [2] is 87% (inactive). In experiment [6] (H69AR cells + 2 uM doxorubicin), the differential viability (reversal) was -4.1% (inactive). Moreover, the inhibition in experiment [7] is -1.6% (inactive); in [8] it was -1.83% (inactive); in experiment [14] it was 1.5% (inactive). Also, the values for the growth inhibition in [9] and in [10] were -10% (inactive) and -0.295% (inactive), respectively. The viability increase in [11] is -1.73% (inactive). Moreover, the RAM network inhibition in experiment [15] is 2.3% (inactive).

As to `Cn1c(=O)[nH]c(=O)c2c1nc(N1CCCCC1)n2CCSc1ncccn1`, the viability in experiment [1] is 101%; in [3], 101% (inactive); in [4], 102% (inactive); in [5], 88.8% (inactive); in experiment [6] (setting [16]), 92.5%; in experiment [6] (setting [17]), 88.8%. Besides, the figures for the viability in [12] and in experiment [13] were 101% (inactive) and 103% (inactive), respectively. The Her2 level in experiment [2] was 89.5% (inactive). Further, the differential viability (reversal) in experiment [6] (H69AR cells + 2 uM doxorubicin) is -3.65% (inactive). For the same compound, the inhibition is -3.2% (inactive) in experiment [7], 0.83% (inactive) in experiment [8] and 2.44% (inactive) in experiment [14]. Also, the growth inhibition is 1.54% (inactive) in [9] and -4.51% (inactive) in [10]. The viability increase in [11] was 1.1% (inactive). Besides, the RAM network inhibition in experiment [15] was -0.42% (inactive).

Regarding `O=C(NCCCN1CCOCC1)c1cc(-c2ccc(O)cc2)on1`, the viability in experiment [1] is 100%; in [3], 100% (inactive); in experiment [4], 83.7% (inactive); in experiment [5] it was 94.8% (inactive); in experiment [6] (setting [16]), 89%; in experiment [6] (setting [17]) it was 94.8%. Also, the viability in experiment [12] is 92.3% (inactive); in [13], 93.7% (inactive). In addition, the Her2 level in experiment [2] was 87.5% (inactive). For the same compound, the differential viability (reversal) in experiment [6] (H69AR cells + 2 uM doxorubicin) is 5.84% (inactive). In addition, the inhibition in experiment [7] was -6.4% (inactive); in [8] it was -4% (inactive); in [14] it was -0.505% (inactive). The growth inhibition in [9] was -9.88% (inactive); in experiment [10], -16.8% (inactive). In addition, in [11], the viability increase was -6.65% (inactive). Besides, the RAM network inhibition in experiment [15] is 0.12% (inactive).

Turning to `O=C(CSc1nnc2ccccn12)c1ccccc1`, the viability in experiment [1] is 99%; in experiment [3], 99% (inactive); in [4], 88.8% (inactive); in experiment [5] it was 94.5% (inactive); in [6] (setting [16]) it was 80.3%; in [6] (setting [17]), 94.5%. Also, the viability in [12] was 109% (inactive); in [13], 102% (inactive). Further, the Her2 level in experiment [2] was 88% (inactive). Also, in [6] (H69AR cells + 2 uM doxorubicin), the differential viability (reversal) was 14.1% (inactive). The inhibition in experiment [7] is -4.27% (inactive); in experiment [8], -3.44% (inactive); in [14] it was 1.23% (inactive). Also, the results for the growth inhibition in experiment [9] and in experiment [10] were -13.8% (inactive) and -10.6% (inactive), respectively. The viability increase in experiment [11] was 0.47% (inactive). Also, the RAM network inhibition in experiment [15] was 2.3% (inactive).

Consider `CC1CCc2nn(CC(=O)NCCN3CCOCC3)cc2C1` (stereo not given), for which the viability in experiment [1] was 101%; in [3], 101% (inactive); in experiment [4] it was 98.6% (inactive); in experiment [5] it was 89.4% (inactive); in experiment [6] (setting [16]), 97.7%; in [6] (setting [17]), 89.4%. Besides, the viability is 108% (inactive) in experiment [12] and 101% (inactive) in experiment [13]. For the same compound, the Her2 level in experiment [2] is 113% (inactive). In addition, the differential viability (reversal) in [6] (H69AR cells + 2 uM doxorubicin) was -8.26% (inactive). Also, the inhibition is -2.44% (inactive) in [7], -2.33% (inactive) in experiment [8] and 0.965% (inactive) in [14]. Besides, the growth inhibition is 2.41% (inactive) in experiment [9] and 6.26% (inactive) in [10]. The viability increase in experiment [11] is 0.93% (inactive). In addition, in experiment [15], the RAM network inhibition was 4.43% (inactive).
